Measurements: PubChem BioAssay (NCATS)
Records with an inconclusive call do not appear. Active and inactive are the calls of the source. The call rests on the fitted dose curve; in most records, active means well fitted activation curve with a large enough effect; inconclusive means small, poorly fitted or top-dose-only effect, or effect the other way; inactive means flat fitted curve, though single readings scatter.

Assay: qHTS Assay for Identification of Small Molecule Agonists for Thrombopoietin (TPO) Signaling Pathway (AID 917)
Settings: TPO signaling pathway reporter cells, agonist qHTS; series mostly up to 38.5 µM
Procedure: NIH Molecular Libraries Screening Centers Network [MLSCN]
NIH Chemical Genomics Center [NCGC]
The thrombopoietin (TPO) signaling pathway was assayed in murine Ba/F3 cells stably transfected with the human TPO receptor and a luciferase reporter gene controlled by the Glycoprotein IIb promoter (provided by Axxam). BaF3 cells are an IL-3-dependent pro B cell line that upon TPO stimulation, undergo cell division and induce the megakaryocyte marker, Glycoprotein IIb. The assay was screened at the EC50 of TPO (26 pM) to identify activators of the pathway.
NCGC Assay Protocol Summary:
Cells were maintained at 37 C and 5% CO2in RPMI with 10% fetal bovine serum, 0.5 ng/mL murine IL-3, 100U/ml penicillin and 100 ug/ml streptomycin. Prior to plating, cells were incubated overnight in medium without IL-3. Cells were plated at 250 cells/5uL/well into white solid 1536-well plates, 23 nL of compounds were delivered by a pin tool, and 1 uL of TPO (26 pM final concentration in IL-3 deficient medium) was added. Following 24 hrs of incubation at 37 C and 5% CO2, 4 uL of Steadylite detector mix (PerkinElmer) was added, the plates incubated at room temperature for 10 min and luminescence was measured for 10 s and 2X binning by a ViewLux detector (Perkin Elmer).

Question: For Cc1nccc2c1[nH]c1ccccc12, which outcome is on record?
Answer: inactive

Question: With NCc1cc(=O)[nH]o1 as the compound, how does the outcome read?
Answer: inactive

Question: For NCCc1c[nH]c2ccc(O)cc12, which outcome is on record?
Answer: inactive

Question: For NC(N)=NOCCC(N)C(=O)O (stereo not given), which outcome is on record?
Answer: inactive

Question: For CC(=O)NCCc1c[nH]c2ccccc12, which outcome is on record?
Answer: inactive

Question: Which outcome does the source give for CC1=NN=C(c2ccc(N)cc2)c2cc3c(cc2C1)OCO3 here?
Answer: inactive

Question: Which outcome does the source give for NC(=NCCC[C@H](N)C(=O)O)N[N+](=O)[O-] here?
Answer: inactive

Question: With NCCc1c[nH]c2ccccc12 as the compound, how does the outcome read?
Answer: inactive

Question: For C[C@@H]1O[C@H](C[N+](C)(C)C)C[C@H]1O, which outcome is on record?
Answer: inactive

Question: With CNCCc1c[nH]c2ccc(O)cc12 as the compound, how does the outcome read?
Answer: inactive

Question: For C[C@]12N[C@H](Cc3ccccc31)c1ccccc12, which outcome is on record?
Answer: inactive

Question: Which outcome does the source give for CC(C)Oc1cccnc1N(C)C1CCN(Cc2ccccc2)CC1 here?
Answer: inactive

Question: For Clc1cnc(Oc2ccc(Oc3ncc(Cl)cc3Cl)cc2)c(Cl)c1, which outcome is on record?
Answer: inactive

Question: For O=C1CCCN1CC#CCN1CCCC1, which outcome is on record?
Answer: inactive

Question: With CCCN(CCC)[C@@H]1CCc2ccc(O)cc2C1 as the compound, how does the outcome read?
Answer: inactive

Question: Which outcome does the source give for CCCN1CCC[C@H](c2cccc(O)c2)C1 here?
Answer: inactive

Question: Which outcome does the source give for O=C(O)CC[N+](=O)[O-] here?
Answer: inactive

Question: For Cn1cnc(CCN)c1, which outcome is on record?
Answer: inactive

Question: Which outcome does the source give for O=C(O)Cc1cnc[nH]1 here?
Answer: inactive

Question: For CCCN1CCO[C@@H]2c3cc(O)ccc3OC[C@H]21, which outcome is on record?
Answer: inactive
